The text below walks through data of PubChem BioAssay (NCI).

Assay [1] is described as follows: NCI Yeast Anticancer Drug Screen. Data for the rad50 strain (AID 155).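 Also: 0% = growth of vehicle-only cultures of the same strain.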 As to conditions: S. cerevisiae rad50 strain growth inhibition; at 50.0 µM; stronger effect = higher value. In outline:
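Readout: growth inhibition relative to vehicle-treated cultures. Compound exposure was carried out in a genetically defined yeast strain deficient in DNA damage repair.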

Assay [2] is described as follows: NCI Yeast Anticancer Drug Screen. Data for the mec2-1 strain (AID 157). As to conditions: S. cerevisiae mec2-1 strain, at 50.0 µM, stronger effect = higher value. The essentials:
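Growth inhibition is read against vehicle-treated controls after compound exposure of the mec2-1 yeast strain, which is defective in DNA damage repair or cell cycle control.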

The nature of assay [3]: NCI Yeast Anticancer Drug Screen. Data for the sgs1 mgt1 strain (AID 161).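 Also: 0% = growth of cultures given vehicle only.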 As to conditions: S. cerevisiae sgs1 mgt1 strain, at 50.0 µM, stronger effect = higher value. In outline:
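This yeast growth screen uses a strain with defined DNA-repair lesions; compound-treated growth is compared with vehicle-treated growth.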

Assay [4] in a line: NCI Yeast Anticancer Drug Screen. Data for the cln2 rad14 strain (AID 165).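 Also: 0% = growth equal to vehicle treated cultures.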 As to conditions: S. cerevisiae cln2 rad14 strain, at 50.0 µM, stronger effect = higher value. The essentials:
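Growth inhibition, relative to vehicle-treated controls, is the read-out. The test organism is a yeast strain with defined genetic alterations, cln2 rad14.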

The nature of assay [5]: NCI Yeast Anticancer Drug Screen. Data for the bub3 strain (AID 167). As to conditions: S. cerevisiae bub3 mutant strain, at 50.0 µM, stronger effect = higher value. In outline: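 Readout: yeast growth inhibition, expressed relative to vehicle-only wells. The test organism is a mutant strain from a panel with lesions in DNA repair or checkpoint genes.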
Assay [6] can be described thus: NCI Yeast Anticancer Drug Screen. Data for the mlh1 rad18 strain (AID 175). As to conditions: S. cerevisiae mlh1 rad18 strain growth inhibition; at 50.0 µM; stronger effect = higher value. In outline: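 Cells of a genetically altered yeast strain, deficient in DNA damage repair, were treated with compound. Their growth was then compared with that of vehicle-treated cultures to give inhibition.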

This is part of a sample that, as a whole, favours compounds with a hit. Of some 79,000 tested, about 15% had one in any assay. A number with no mark means an inactive call. Active and inactive are the calls of the source. Rule as the data show it: active = growth inhibition above about 70%; inactive = the rest.

Consider `COc1ccc(N2N=NN(C(C)C)/C2=C(/Cl)c2nnnn2-c2ccc(OC)cc2)cc1`, for which the growth inhibition was 25.8% in assay [1]; 42.9% in assay [2]; 33.8% in assay [3]; 19.1% in assay [4]; 24.9% in assay [5]; 39.3% in assay [6].

Turning to `BrC1CC2CC1C1C2CC2OC21` (stereo unspecified), the growth inhibition is -26.9% in assay [1]; -12.7% in assay [2]; -22.4% in assay [3]; -3.9% in assay [4]; 9.2% in assay [5]; -48.2% in assay [6].

As for `COc1ccc(N=Cc2cc(OC)c(OC)c(OC)c2)cc1`, the growth inhibition was -12.4% in assay [1]; -9.6% in assay [2]; 1.5% in assay [3]; -3.55% in assay [4]; -12.9% in assay [5]; 0.95% in assay [6].

In the case of `O=C(Nc1ccccc1)c1ccc(I)cc1`, the growth inhibition was 7.05% in assay [1]; -31.7% in assay [2]; 8.3% in assay [3]; -7.35% in assay [4]; 3.95% in assay [5]; -25.3% in assay [6].

Turning to `COC(=O)CCCc1c[nH]c2ccccc12`, the growth inhibition in assay [1] was 7.2%; in assay [2], -9.8%; in assay [3], -3.9%; in assay [4] it was -0.95%; in assay [5], 14.2%; in assay [6] it was -1.05%.

As for `COc1ccc(-c2cc(-c3ccc(OC)cc3)cc(-c3ccc(OC)cc3)c2)cc1`, the growth inhibition is -19.5% in assay [1]; -22.8% in assay [2]; -14.9% in assay [3]; -27.8% in assay [4]; -14% in assay [5]; -16.6% in assay [6].

Take `COc1ccc2c(c1)CC/C(=C\C1(Sc3ccccc3)CC1)C2O` (stereo unspecified): the growth inhibition in assay [1] was -12.1%; in assay [2] it was -3.35%; in assay [3], -10.2%; in assay [4] it was -16.6%; in assay [5], -10.7%; in assay [6], -15.8%.

For `CC(=O)N=Cc1c(O)[nH]c2ccccc12`, the growth inhibition in assay [1] was 36.9%; in assay [2] it was 11.7%; in assay [3], 0.5%; in assay [4] it was 6.85%; in assay [5], 8.3%; in assay [6], 0.45%.

With `CC1=C[C@H](C[C@]2(C)c3c(c4c(C)cccc4oc3=O)O[C@@H]2C)OC1=O`, the growth inhibition in assay [1] is 1%; in assay [2] it was 24.4%; in assay [3] it was 11.3%; in assay [4], 17.2%; in assay [5], -3.2%; in assay [6] it was 33.2%.

For `NC(=O)c1ccccc1[N+](=O)[O-]`, the growth inhibition is 3.75% in assay [1]; -7% in assay [2]; -16.4% in assay [3]; 6.4% in assay [4]; -16.1% in assay [5]; -6.5% in assay [6].

As for `CCOC(=O)c1c(Nc2ccccc2O)oc2ccccc12`, the growth inhibition in assay [1] was -0.4%; in assay [2] it was 3.1%; in assay [3], 6.95%; in assay [4] it was 17.6%; in assay [5] it was 6.45%; in assay [6], 11.9%.

As to `CCC(C)C(NCc1ccccc1)C(=O)O` (stereo unspecified), the growth inhibition is -8.75% in assay [1]; 7.5% in assay [2]; 26.9% in assay [3]; -13.2% in assay [4]; -18.4% in assay [5]; -8.25% in assay [6].

As for `CCOC(=O)Cn1c2ccccc2c(=O)c2cc(C)c(C)c(C#N)c21`, the growth inhibition in assay [1] was 13.4%; in assay [2], -12.9%; in assay [3] it was -11.6%; in assay [4], 9%; in assay [5], 8.5%; in assay [6], 8.1%.

`Oc1ccc(-c2nc(-c3cccnc3)c(-c3ccc(Cl)cc3)[nH]2)cc1`: the growth inhibition in assay [1] is 3.25%; in assay [2] it was -19.2%; in assay [3], 19.9%; in assay [4] it was 12.8%; in assay [5], 39.6%; in assay [6], 81.7% (active).

Turning to `CC(C)CNc1ncnc2c1ncn2C`, the growth inhibition is -2.2% in assay [1]; -4.85% in assay [2]; -4% in assay [3]; -18.9% in assay [4]; 1.1% in assay [5]; -0.25% in assay [6].

`NC(=O)O/N=C/c1ccccn1`: the growth inhibition in assay [1] was -12.1%; in assay [2], 2.75%; in assay [3], -17.4%; in assay [4], -10%; in assay [5] it was -2.65%; in assay [6], -6.95%.

Turning to `Cc1ccc(-c2cc(-c3ccccc3)c(C#N)c(=O)[nH]2)cc1`, the growth inhibition in assay [1] is 16.1%; in assay [2] it was 9.4%; in assay [3], 12.6%; in assay [4] it was 8.55%; in assay [5] it was 3.8%; in assay [6], 25.6%.

As for `Cn1c(=O)c2[nH]c(=O)n(C)c2n(C)c1=O`, the growth inhibition in assay [1] is -5.35%; in assay [2], 2.25%; in assay [3], 12.6%; in assay [4], -9.55%; in assay [5] it was 16.5%; in assay [6] it was 16.1%.

In the case of `CCN(CC)CCN(C)c1ccccc1`, the growth inhibition in assay [1] was 9.85%; in assay [2], 4.35%; in assay [3], -2.05%; in assay [4], -1.05%; in assay [5], -0.1%; in assay [6], 0.3%.

With `Clc1cccc(NNc2cccc(Cl)c2)c1`, the growth inhibition is -11.5% in assay [1]; -16.8% in assay [2]; -13.8% in assay [3]; -66.2% in assay [4]; 7.25% in assay [5]; -25.9% in assay [6].

For `CC(=O)OC/C=C1/CC[C@H]2[C@@H]3CCC4=CC(=O)[C@H](C)C[C@]4(C)[C@H]3[C@@H](O)C[C@]12C`, the growth inhibition was -1.85% in assay [1]; -2% in assay [2]; 4.05% in assay [3]; 1.8% in assay [4]; -9.2% in assay [5]; -21.8% in assay [6].
